Assay results taken from PubChem BioAssay (NCI).
This is part of a sample that, as a whole, favours compounds with a hit. Of some 83,000 tested, about 20% had one in any assay.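 Values shown are percent growth following 48 h exposure of cells in 96-well plates to a single concentration of compound; below 10 was considered active.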 The source made the active and inactive calls.

What was measured:
Assay in all cases: NCI-60 one-dose screen, 48 h (100 = growth as untreated, 0 = no growth, -100 = all killed)
Conditions in all cases: 10 µM
HT29 colon = system: HT29 colon
SNB-75 CNS = system: SNB-75 CNS
SNB-19 CNS = system: SNB-19 CNS
U251 CNS = system: U251 CNS
PC-3 prostate = system: PC-3 prostate
UACC-62 melanoma = system: UACC-62 melanoma
LOX IMVI melanoma = system: LOX IMVI melanoma
SK-MEL-28 melanoma = system: SK-MEL-28 melanoma
SK-MEL-2 melanoma = system: SK-MEL-2 melanoma
EKVX NSCLC = system: EKVX NSCLC
SN12C renal = system: SN12C renal
UO-31 renal = system: UO-31 renal
TK-10 renal = system: TK-10 renal
ACHN renal = system: ACHN renal
CAKI-1 renal = system: CAKI-1 renal
A498 renal = system: A498 renal
MOLT-4 leukemia = system: MOLT-4 leukemia
SR leukemia = system: SR leukemia
CCRF-CEM leukemia = system: CCRF-CEM leukemia
SK-MEL-5 melanoma = system: SK-MEL-5 melanoma

Measured: growth

O=C(O)CN1C(=O)c2cccc3cccc(c23)C1=O
inactive: HT29 colon 100% | SNB-75 CNS 89.4% | SNB-19 CNS 99.2% | U251 CNS 97.4% | PC-3 prostate 104% | UACC-62 melanoma 100% | LOX IMVI melanoma 98.6% | SK-MEL-28 melanoma 109% | SK-MEL-2 melanoma 111% | EKVX NSCLC 82.6% | SN12C renal 95.4% | UO-31 renal 97.1% | TK-10 renal 114% | ACHN renal 101% | CAKI-1 renal 89% | A498 renal 85.9% | MOLT-4 leukemia 115% | SR leukemia 112%

CCOC(=O)N1C/C(=C/c2ccc(Cl)cc2)C(=O)/C(=C/c2ccc(Cl)cc2)C1
inactive: SNB-75 CNS 66% | SNB-19 CNS 77.3% | U251 CNS 12.1% | PC-3 prostate 49.4% | UACC-62 melanoma 67.6% | SK-MEL-28 melanoma 105% | SK-MEL-2 melanoma 84.7% | SN12C renal 72.2% | UO-31 renal 45.2% | TK-10 renal 99.5% | ACHN renal 74.7% | CAKI-1 renal 65.5% | A498 renal 79.7% | CCRF-CEM leukemia 26% | MOLT-4 leukemia 21.5%
active: HT29 colon -40% | LOX IMVI melanoma -56.8% | SR leukemia -5.62%

CC1CC(=O)OC(C)C1 (stereo not drawn)
inactive: HT29 colon 112% | SNB-75 CNS 78.9% | SNB-19 CNS 116% | U251 CNS 101% | PC-3 prostate 101% | UACC-62 melanoma 114% | LOX IMVI melanoma 102% | SK-MEL-28 melanoma 102% | SK-MEL-2 melanoma 90.1% | SN12C renal 109% | UO-31 renal 94.1% | TK-10 renal 104% | ACHN renal 110% | CAKI-1 renal 93% | A498 renal 96.1% | CCRF-CEM leukemia 101%

O=C(O)c1ccc(P(=O)(O)O)c([N+](=O)[O-])c1
inactive: HT29 colon 101% | SNB-75 CNS 87.1% | SNB-19 CNS 107% | U251 CNS 95.1% | PC-3 prostate 97.7% | UACC-62 melanoma 108% | LOX IMVI melanoma 102% | SK-MEL-28 melanoma 110% | SK-MEL-2 melanoma 117% | SN12C renal 101% | UO-31 renal 86% | TK-10 renal 108% | ACHN renal 103% | CAKI-1 renal 94.7% | A498 renal 93.9% | MOLT-4 leukemia 111% | SR leukemia 87.7%

O=C1OCC2=C1C(c1cccc(Cl)c1)c1cc3c(cc1N2CCO)CCC3 (stereo not drawn)
inactive: SNB-75 CNS 40.5% | SNB-19 CNS 29.8% | PC-3 prostate 20.4% | UACC-62 melanoma 26.6% | LOX IMVI melanoma 12.6% | SK-MEL-28 melanoma 59.2% | EKVX NSCLC 38.9% | SN12C renal 21.1% | UO-31 renal 19% | TK-10 renal 56.6% | ACHN renal 25.5% | CAKI-1 renal 11.2% | CCRF-CEM leukemia 10.4% | MOLT-4 leukemia 13.7% | SR leukemia 27.6%
active: HT29 colon -9.18% | U251 CNS 3.51% | A498 renal -20.5%

COc1cc(OC)cc(-c2cncn2-c2ccc(-c3nc4cc(OC)cc(OC)c4s3)cc2)c1
inactive: HT29 colon 36.4% | SNB-75 CNS 60.9% | SNB-19 CNS 63.6% | U251 CNS 40.8% | PC-3 prostate 34.1% | UACC-62 melanoma 58.8% | LOX IMVI melanoma 51.4% | SK-MEL-28 melanoma 82.7% | SK-MEL-2 melanoma 81.1% | EKVX NSCLC 51.3% | SN12C renal 80.4% | UO-31 renal 49.5% | ACHN renal 67.4% | CAKI-1 renal 29% | CCRF-CEM leukemia 21.6% | MOLT-4 leukemia 44.3% | SR leukemia 35.5%

CC1(C)Cc2c(sc3ncn4nc(-c5ccc(O)cc5)nc4c23)CO1
inactive: HT29 colon 111% | SNB-75 CNS 35.5% | SNB-19 CNS 79.9% | U251 CNS 60.6% | PC-3 prostate 44.4% | UACC-62 melanoma 82.5% | LOX IMVI melanoma 75% | SK-MEL-28 melanoma 73.5% | SK-MEL-2 melanoma 84.7% | SN12C renal 63.5% | UO-31 renal 44.3% | TK-10 renal 56.4% | ACHN renal 67.6% | CAKI-1 renal 76.7% | CCRF-CEM leukemia 70.5% | MOLT-4 leukemia 69.4% | SR leukemia 22.8%
active: A498 renal -9.39%

CCN(CC)Cc1cc(Nc2ccnc3cc(Cl)ccc23)ccc1OC
inactive: HT29 colon 33.7% | SNB-75 CNS 86.8% | SNB-19 CNS 94.1% | U251 CNS 82% | PC-3 prostate 66.7% | UACC-62 melanoma 104% | LOX IMVI melanoma 47.7% | SK-MEL-28 melanoma 108% | SK-MEL-2 melanoma 116% | EKVX NSCLC 97.2% | SN12C renal 91.2% | UO-31 renal 55.9% | TK-10 renal 94.9% | ACHN renal 97% | CAKI-1 renal 102% | MOLT-4 leukemia 78.9% | SR leukemia 83.2%

O=C1/C(=C\c2cn(C(=O)c3ccc(Cl)cc3)c3ccccc23)c2ccccc2N1C(=O)c1ccc(Cl)cc1
inactive: HT29 colon 70.4% | SNB-75 CNS 54.4% | SNB-19 CNS 98.2% | U251 CNS 74.2% | PC-3 prostate 65.7% | UACC-62 melanoma 88.9% | LOX IMVI melanoma 67.2% | SK-MEL-28 melanoma 103% | SK-MEL-2 melanoma 49.8% | EKVX NSCLC 70.7% | SN12C renal 80.8% | UO-31 renal 64.4% | TK-10 renal 55.3% | ACHN renal 63.3% | CAKI-1 renal 73.8% | A498 renal 81.1% | MOLT-4 leukemia 61.5% | SR leukemia 56.1%

O=C(Nc1cccc(-n2cc(-c3ccncc3)c(-c3ccc(O)c(Cl)c3)n2)c1)c1ccc(N2CCOCC2)c(C(F)(F)F)c1
inactive: HT29 colon 12.4% | SNB-75 CNS 33.5% | SNB-19 CNS 67.9% | PC-3 prostate 24.4% | UACC-62 melanoma 43.3% | LOX IMVI melanoma 21.1% | SK-MEL-28 melanoma 49.7% | SN12C renal 57.5% | UO-31 renal 13.1% | TK-10 renal 73.4% | ACHN renal 29.3% | CAKI-1 renal 26.5% | A498 renal 71.7% | CCRF-CEM leukemia 20.2% | MOLT-4 leukemia 40.2% | SR leukemia 18%
active: U251 CNS -13%

COc1ccc(CN2CCC(N3CCCC3=O)c3cc(Cl)ccc32)cc1 (stereo not drawn)
inactive: HT29 colon 88.8% | SNB-75 CNS 103% | SNB-19 CNS 99.5% | U251 CNS 105% | PC-3 prostate 84.4% | UACC-62 melanoma 85.2% | LOX IMVI melanoma 103% | SK-MEL-28 melanoma 116% | EKVX NSCLC 106% | SN12C renal 99.5% | UO-31 renal 73.6% | TK-10 renal 108% | ACHN renal 101% | CAKI-1 renal 114% | A498 renal 111% | MOLT-4 leukemia 83% | SR leukemia 84.2%

O=C(Nc1cccc(-n2cc(-c3ccncc3)c(-c3ccc(O)c(Cl)c3)n2)c1)Nc1cccc(C(F)(F)F)c1
active: SNB-75 CNS -0.929% | U251 CNS -70.8% | PC-3 prostate -15.7% | UACC-62 melanoma -49.9% | LOX IMVI melanoma 1.13% | SK-MEL-28 melanoma -5.89% | UO-31 renal -9.43% | TK-10 renal -0.882% | ACHN renal 8.15% | CAKI-1 renal -14.5% | CCRF-CEM leukemia -0.796% | MOLT-4 leukemia -25% | SR leukemia -16.7%
inactive: HT29 colon 22% | SNB-19 CNS 32.2% | SN12C renal 10.3% | A498 renal 76.6%

CCCCCCCNc1nc(C=O)ncc1-c1ccc(C(F)(F)F)cc1
active: SR leukemia -2.53%
inactive: HT29 colon 86.8% | SNB-75 CNS 97% | SNB-19 CNS 91.1% | U251 CNS 86.1% | PC-3 prostate 79.8% | SK-MEL-5 melanoma 97.6% | UACC-62 melanoma 116% | LOX IMVI melanoma 90.7% | SN12C renal 101% | UO-31 renal 63.1% | TK-10 renal 97% | ACHN renal 104% | CAKI-1 renal 98.4% | A498 renal 86.2% | CCRF-CEM leukemia 83.9% | MOLT-4 leukemia 86.5%

COc1cc(Nc2ccnc(NCCCNc3ccnc4cc(Cl)ccc34)n2)cc(OC)c1
inactive: PC-3 prostate 26.1% | SN12C renal 22.6%
active: HT29 colon -31.9% | SNB-75 CNS -58.6% | SNB-19 CNS 2.03% | U251 CNS -64.4% | UACC-62 melanoma -82.5% | LOX IMVI melanoma -82.5% | SK-MEL-28 melanoma -100% | SK-MEL-2 melanoma -81.6% | UO-31 renal -74.8% | TK-10 renal -63.4% | ACHN renal -58.1% | CAKI-1 renal -3.88% | CCRF-CEM leukemia -5.06% | MOLT-4 leukemia -39.6% | SR leukemia -21.6%

COc1ccc2c(c1)nc(N)c1c3cccnc3cn21
inactive: SNB-75 CNS 42% | SNB-19 CNS 35.9% | U251 CNS 12.7% | PC-3 prostate 20.6% | UACC-62 melanoma 16% | LOX IMVI melanoma 35.1% | SK-MEL-2 melanoma 53.2% | EKVX NSCLC 66.5% | UO-31 renal 42.3% | TK-10 renal 51.3% | ACHN renal 37.8% | CCRF-CEM leukemia 22.7% | MOLT-4 leukemia 30.9%
active: HT29 colon -5.58% | CAKI-1 renal -15.7% | A498 renal -9.56% | SR leukemia 6.83%

Cc1nc2ccccc2c(N)c1-c1cc(C)c2c(C)nc3ccccc3c2n1
inactive: SNB-19 CNS 22.6% | UACC-62 melanoma 97% | SK-MEL-2 melanoma 96.3% | EKVX NSCLC 68.4% | SN12C renal 57.9% | TK-10 renal 14.3%
active: HT29 colon -93.5% | SNB-75 CNS -77.6% | U251 CNS -76.6% | PC-3 prostate -18.5% | LOX IMVI melanoma -84.7% | SK-MEL-28 melanoma -90.7% | UO-31 renal -95.7% | ACHN renal -92.4% | A498 renal -12.9% | CCRF-CEM leukemia -42.1% | MOLT-4 leukemia -50.8% | SR leukemia -39.5%

COc1ccc(Cl)cc1-n1nnc(-c2nc3ccccc3[nH]2)c1N
inactive: HT29 colon 47.2% | SNB-75 CNS 32.5% | SNB-19 CNS 77% | U251 CNS 53.2% | PC-3 prostate 89.2% | UACC-62 melanoma 104% | LOX IMVI melanoma 77.4% | SK-MEL-28 melanoma 100% | SK-MEL-2 melanoma 93.2% | SN12C renal 94.3% | UO-31 renal 71.9% | TK-10 renal 85.9% | ACHN renal 51.4% | CAKI-1 renal 67.7% | A498 renal 89.3% | CCRF-CEM leukemia 104% | MOLT-4 leukemia 98.5% | SR leukemia 71.8%

Clc1ccc(/C=C2\CCCC3=C2N=C2SC=NN2C3c2ccc(Cl)cc2)cc1 (stereo not drawn)
inactive: HT29 colon 60.7% | SNB-75 CNS 93.2% | SNB-19 CNS 96.5% | U251 CNS 84.6% | PC-3 prostate 96.3% | UACC-62 melanoma 80.2% | LOX IMVI melanoma 55.1% | SK-MEL-28 melanoma 98.4% | SK-MEL-2 melanoma 113% | SN12C renal 104% | UO-31 renal 86.5% | TK-10 renal 112% | ACHN renal 103% | CAKI-1 renal 106% | A498 renal 81.7% | CCRF-CEM leukemia 86.6% | MOLT-4 leukemia 99% | SR leukemia 76.3%
